From PubChem BioAssay
A selection: hits, their analogues and other compounds. The true share with any hit is near 1.8%.
PI5P4K alpha inh: PI5P4K alpha (human) kinase inhibition | actives 1.2% (n = 330,000) | AID 652105 | P48426 | PI5P4Kalpha enzyme, ADP-Glo luminescence, 60 min; stronger effect = lower value | max response, %; active = max response of -50% or lower; inconclusive = between -30% and -50%; inactive = -30% or higher; note: value at the top dose of about 77 µM
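qHTS, 1536-well: enzyme/substrate mix, compound by pin tool, 5 microM ATP final; RT 60 min; ADP-Glo reagents 1 (45 min) then 2 (30 min); luminescence.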
PI4K2A block: blocks human PI4K2A kinase activity | purified PI4K2A, ADP-Glo luminescence, 1 h; stronger effect = lower value | AID 1346378 | Q9BTU6 | actives 0.13% (n = 420,000) | activity change, negative = inhibition, % at 76.9 µM; in the data active = activity change below about -50%; inconclusive = mostly about -30% to -49%
Target sequence (Q9BTU6 whole entry, looked up): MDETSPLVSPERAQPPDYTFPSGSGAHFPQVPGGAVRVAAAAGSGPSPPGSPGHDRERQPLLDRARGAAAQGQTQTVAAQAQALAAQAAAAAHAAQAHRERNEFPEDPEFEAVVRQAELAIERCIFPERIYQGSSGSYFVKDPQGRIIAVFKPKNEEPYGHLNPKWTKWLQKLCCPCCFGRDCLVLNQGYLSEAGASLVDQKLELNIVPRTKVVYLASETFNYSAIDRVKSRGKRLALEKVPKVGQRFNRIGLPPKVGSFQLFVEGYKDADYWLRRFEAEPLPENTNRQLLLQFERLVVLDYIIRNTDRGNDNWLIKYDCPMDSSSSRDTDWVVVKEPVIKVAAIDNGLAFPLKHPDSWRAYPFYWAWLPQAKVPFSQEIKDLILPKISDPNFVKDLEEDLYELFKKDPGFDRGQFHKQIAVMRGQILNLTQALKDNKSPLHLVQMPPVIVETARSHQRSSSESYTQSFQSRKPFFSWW
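ADP-Glo luminescence measured ADP generated by PI4K2A enzyme (4 ug/mL before mixing) with 1.2 mM PI substrate (pre-mix) and 300 microM ATP (pre-mix). Tris pH7.5 buffer with MgCl2, Triton X-100; 1 h reaction at ambient temperature.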
Six1-Eya2 inh: blocks human Six1 binding to Eya2; Q15475+O00167; AlphaScreen GST-Six1/His-Eya2 binding, biochemical; stronger effect = lower value; activity change, % (test concentration not listed); actives 0.56% (n = 360,000)
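Homogeneous AlphaScreen proximity assay pairing GST-Six1 with His-tagged Eya2 (added as 5X mix: 250 nM and 500 nM) in 50 mM Tris pH 8.0, 300 mM NaCl, 1 mM TCEP. Glutathione donor and nickel acceptor beads; 1 h, 37 °C, dark.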
pAkt inh: inhibitors of Akt phosphorylation. activity change, % for hits at 50 µM. Neuro2A IGF-stimulated pAkt S473 HTRF, 20 min; stronger effect = lower value. actives 0.32% (n = 360,000); in the data active = activity change below about -80%; inconclusive = mostly about -51% to -80%
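Neuro2A cells in DMEM with 0.5% FBS, overnight at 37 deg C, given compound at single 50 µM final, then IGF (6 nM final) for 20 min at 37 deg C. Lysed; phospho-Akt Ser473 by HTRF after 24 h, 665/615 ratio.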
CtBP-E1A inh: blocks the CtBP interaction with E1A | AID 651724 | actives 0.49% (n = 340,000) | AlphaScreen GST-E1A/His-CtBP binding, 1536-well; stronger effect = lower value | activity change, % (no concentration beside the values)
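Steps: dispense buffer (Tris pH 8.0, NaCl 300 mM, TCEP 1 mM, BSA, Tween 20); add 5X protein mix (GST-E1A, His-CtBP, 125 nM each); pin 23 nL compound; 2 h at 37 °C, dark; add 5X beads (50 ug/mL); 1 h; read.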
Hits are given with their value; i = inactive; ? = inconclusive; nt = not tested or not shown. Cut-off read from the data, not from the text of the source, unless noted: active = activity change below about -65%; inconclusive = mostly about -30% to -63%; inactive = weaker than that.

SMILES	PI5P4K alpha inh	PI4K2A block	Six1-Eya2 inh	pAkt inh	CtBP-E1A inh
O=C(O)c1ccc(COc2ccccc2/C=C2\NC(=O)N(Cc3ccc(F)cc3)C2=O)cc1	i	i	i	i	i
COc1cccc(NC(=O)CSc2nn3c(=O)c(C)nnc3s2)c1	i	i	-77	i	-99
Cc1c(Cl)cccc1NC(=O)CSc1ccc(-c2ccccn2)nn1	nt	i	nt	nt	nt
COc1cc(C(=O)Oc2ccc3c(c2)OCC3=O)cc(OC)c1OC	i	i	i	i	i
CC1Cc2ccccc2N1S(=O)(=O)c1cccc(C(=O)OCC(=O)NC2CCS(=O)(=O)C2)c1 (configuration not stated)	i	i	i	i	i
CCOC(=O)C1=C(CSc2nc(C)cc(C)c2C#N)OC(N)=C(C#N)C1c1cccs1 (configuration not stated)	i	i	i	i	i
CCOC(=O)CN1C(=O)C(C)(C)Oc2ccc(C(=O)NC(C)(C)CC)cc21	i	i	i	-111%	i
COc1cc([N+](=O)[O-])cc(/C=N/NC(=O)CSc2ccccn2)c1O	i	i	-81.6	i	-91.0
CCOC(=O)C(C)Sc1nc(-c2ccco2)cc(C(F)(F)F)c1C#N (configuration not stated)	-56	i	i	i	i
Cc1ccc(N(C)S(=O)(=O)c2ccc(C)cc2)cc1	nt	i	i	i	i
CC(C)c1nc2sc3c(SCC(=O)NCc4ccco4)ncnc3c2c2c1CCC2	?	i	i	-95%	i
CCc1cnc(Nc2nc(C(N)Cc3ccc(F)cc3)cs2)nc1 (configuration not stated)	i	i	?	i	-71
O=c1oc2ccccc2c(O)c1/C=C1\C=Nc2ccccc21	-56	i	i	i	i
O=C(CSc1nc2ccccc2c(=O)[nH]1)N1CCCCCC1	i	i	i	i	i
CN1CCSc2ccc(C(=O)Nc3ccc(Cl)cc3)cc21	i	i	i	i	i
Cc1cccc(-n2c(O)c(C=NCCCN3CCOCC3)c3ccccc3c2=O)c1	i	i	i	-121%	i
CC(C)C(=O)Nc1ccc(S(=O)(=O)Nc2ccccn2)cc1	i	i	i	i	i
N#Cc1cccc(NC(=O)Nc2cccs2)c1	?	i	i	i	i
CCOC(=O)c1cnc2nc(N3CCOCC3)nn2c1N	i	i	i	i	i
O=C(Nc1ccccc1C(=O)Nc1ccccc1C(=O)O)c1ccccc1	i	i	-81.2	i	-67.0
COc1ccccc1N(CC(=O)N/N=C/c1c(O)ccc2ccccc12)S(C)(=O)=O	i	i	-71	i	?
O=C(N/N=C/c1sc2ccccc2c1O)c1ccccc1	i	i	-87	i	?
CC(=O)CSc1nnc(-c2ccc(S(=O)(=O)N3CCOCC3)cc2)n1C	i	i	i	i	i
COc1cc(OC)c(Nc2cc(C)nc3nc(C)nn23)cc1Cl	i	i	i	i	i
CCOC(=O)c1ncccc1NC(=O)CC(=O)Nc1cccnc1C(=O)OCC	i	i	-95	i	nt
SMILES	PI5P4K alpha inh	PI4K2A block	Six1-Eya2 inh	pAkt inh	CtBP-E1A inh
COc1ccc(NC(=O)CSc2nc(-c3ccco3)nc3cc(=O)[nH]n23)cc1	nt	i	nt	nt	nt
CCC(=O)NC(c1cccc([N+](=O)[O-])c1)c1c(OC(C)=O)ccc2ccccc12 (configuration not stated)	i	i	i	i	i
C#Cc1ccc([C@@H]2C=C(C(=O)NCc3ccccc3)O[C@H](OCCCCO)C2)cc1	-64	i	i	i	i
O=C(COc1ccccc1/C=C1\SC(=S)NC1=O)Nc1ccc(F)cc1	i	i	i	i	-85
Cn1nc(-c2ccccc2)c(C#N)c1Sc1cccc(Cl)c1	nt	i	i	i	i
CCCCC(=O)Nc1ccc(NC(=O)c2ccccc2OC)cn1	i	i	i	-108%	i
COc1cc(C(=O)Oc2c(CN3CCOCC3)cc(Cl)c3cccnc23)cc(OC)c1OC	i	i	-92	i	-92
COc1ccc(C(=O)NCCCN2CCOCC2)cc1	i	i	i	i	nt
CN(Cc1ccc(C(F)(F)F)cc1)C(=O)c1ccc2ccccc2n1	i	i	i	i	i
COC(=O)c1oc2ccc(Br)cc2c1NC(=O)CN1CCN(C)CC1	i	i	i	-115%	i
CCCN(C(=O)COC(=O)CSc1ccc(C(N)=O)cc1[N+](=O)[O-])C1CCS(=O)(=O)C1 (configuration not stated)	i	i	i	i	i
CC(C)C1Nc2ccc(S(N)(=O)=O)cc2C2C=CCC21 (configuration not stated)	?	i	i	i	i
CCn1c(SCC(=O)N2CCCC2)nc2ccccc2c1=O	nt	i	i	i	i
S=c1[nH]nc(-c2cc(-c3ccccc3)n[nH]2)n1/N=C/C=C/c1ccccc1	i	i	i	i	i
CN(C)c1ccc(C=C2C=Cc3ccccc32)cc1	i	i	-71	i	i
COc1ccc(Cc2nnc(NC(=O)Nc3ccc(C)cc3)s2)cc1OC	i	i	i	i	nt
COc1ccc(Oc2nc(-c3ccccn3)nc3ccccc23)cc1	i	?	-86	i	-66
CCOc1ccc(C(=O)N/N=C/c2cccc3cccnc23)cc1	i	i	-91.8	i	-98.1
N#CNc1nc(O)cc(=O)[nH]1	-78	i	i	i	i
O=C(Oc1c(CN2CCOCC2)cc(Cl)c2cccnc12)c1ccc(F)cc1	nt	i	-91	i	-92
N#CCc1ccc(NC(=O)/C=C/c2ccc([N+](=O)[O-])o2)cc1	-59	i	i	i	i
O=C(Nc1ccccc1C(=O)O)c1ccc(NC(=O)C2CC2)cc1	i	i	-81.0	i	?
CC1(C)CC[C@]2(C(=O)O[C@@H]3O[C@H](CO)[C@@H](O)[C@H](O)[C@H]3O)CC[C@]3(C)C(=CCC4[C@@]5(C)CC[C@H](O[C@@H]6O[C@H](C(=O)O)[C@@H](O[C@H]7OC[C@@H](O)[C@@H](O)[C@@H]7O)[C@H](O)[C@H]6O)C(C)(C)C5CC[C@]43C)[C@@H]2C1 (some centres not stated)	i	i	i	i	i
O=C(O)c1cccc(C(=O)O)c1	i	i	i	i	i
COc1ccc(-c2cc(-c3ccccc3)nc3ncnn23)cc1	i	i	i	i	i
CCc1sc(C(=O)Nc2ccc(N3CCOCC3)cc2)cc1C	i	i	i	i	i
